# Assay results published in article PMC8384837, “Expanding the binding specificity for RNA recognition by a PUF domain”.
# Substitutions are numbered along the chain they refer to.
# Key:
# Assay in all cases: yeast three-hybrid, YBZ-1, SC-Leu-His + 0.5 mM 3-AT, 4 days
# Conditions in all cases: tags: N-Gal4 AD-HA kept; label: inside an RPR1-promoter hybrid RNA with tandem MS2 sites; ssRNA
# PUM1 PUF domain R1-SRR = PUM1 PUF domain R1-SRR (Homo sapiens, UniProt Q14671 828-1176, Q867R)
# Method in brief: (§1)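 Matching RNA elements and Pumilio-1 PUF domain libraries, randomized at the three base-contacting residues of every repeat, were co-expressed from a centromeric plasmid in strain YBZ-1 (LexA–MS2 coat fusion, HIS3 reporter). The repeat regions were PCR-amplified and Illumina-sequenced from cells grown four days on SC-Leu (input) or SC-Leu-His + 0.5 mM 3-AT (selection). The interaction score is the log change in variant frequency from input to selection. It is computed in log2, with a pseudocount of 1 for absent variants.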
# PUM1 PUF domain R1-GVR = PUM1 PUF domain R1-GVR (Homo sapiens, UniProt Q14671 828-1176, S863G;R864V;Q867R)
# Method in brief: as §1
# PUM1 PUF domain R4-AFP = PUM1 PUF domain R4-AFP (Homo sapiens, UniProt Q14671 828-1176, N971A;H972F;Q975P)
# Method in brief: as §1
# PUM1 PUF domain R6-FRL = biological target: T1, PUM1 PUF domain R6-FRL (Homo sapiens, UniProt Q14671 828-1176, N1043F;Y1044R;Q1047L)
# T1 sequence: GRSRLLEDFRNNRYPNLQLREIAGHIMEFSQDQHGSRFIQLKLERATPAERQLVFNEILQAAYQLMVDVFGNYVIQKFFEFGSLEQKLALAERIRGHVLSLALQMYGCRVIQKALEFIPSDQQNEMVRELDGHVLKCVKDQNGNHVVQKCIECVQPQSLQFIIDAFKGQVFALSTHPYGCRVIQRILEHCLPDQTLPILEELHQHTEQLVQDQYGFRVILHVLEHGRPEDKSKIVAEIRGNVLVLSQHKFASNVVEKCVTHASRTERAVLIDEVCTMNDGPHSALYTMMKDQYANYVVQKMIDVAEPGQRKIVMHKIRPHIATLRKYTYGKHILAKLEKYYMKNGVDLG
# Method in brief: as §1
# PUM1 PUF domain R5-KQT = PUM1 PUF domain R5-KQT (Homo sapiens, UniProt Q14671 828-1176, C1007K;R1008Q;Q1011T)
# Method in brief: as §1
# PUM1 PUF domain R8-SYR = PUM1 PUF domain R8-SYR (Homo sapiens, UniProt Q14671 828-1176, N1122S;Q1126R)
# Method in brief: as §1
# PUM1 PUF domain R3-GWD = PUM1 PUF domain R3-GWD (Homo sapiens, UniProt Q14671 828-1176, C935G;R936W;Q939D)
# Method in brief: as §1
# PUM1 PUF domain R6-GWC = biological target: T2, PUM1 PUF domain R6-GWC (Homo sapiens, UniProt Q14671 828-1176, N1043G;Y1044W;Q1047C)
# T2 sequence: T1 sequence with F216G, R217W, L220C
# Method in brief: as §1
# PUM1 PUF domain R3-RVR = PUM1 PUF domain R3-RVR (Homo sapiens, UniProt Q14671 828-1176, C935R;R936V;Q939R)
# Method in brief: as §1
# PUM1 PUF domain R6-SWE = biological target: T3, PUM1 PUF domain R6-SWE (Homo sapiens, UniProt Q14671 828-1176, N1043S;Y1044W;Q1047E)
# T3 sequence: T1 sequence with F216S, R217W, L220E
# Method in brief: as §1
# Chain of PUM1 PUF domain R5-KQT (Q14671 828-1176 C1007K/R1008Q/Q1011T): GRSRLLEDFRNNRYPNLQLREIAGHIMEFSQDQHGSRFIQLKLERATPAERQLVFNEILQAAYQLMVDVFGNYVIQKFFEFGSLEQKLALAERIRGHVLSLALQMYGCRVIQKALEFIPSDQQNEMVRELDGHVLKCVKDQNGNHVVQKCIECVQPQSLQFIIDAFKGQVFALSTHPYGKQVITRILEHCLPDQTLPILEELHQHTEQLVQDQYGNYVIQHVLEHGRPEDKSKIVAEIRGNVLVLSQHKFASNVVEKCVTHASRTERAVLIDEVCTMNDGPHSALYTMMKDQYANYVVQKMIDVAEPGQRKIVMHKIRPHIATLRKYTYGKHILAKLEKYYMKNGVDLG
# Chain of PUM1 PUF domain R4-AFP (Q14671 828-1176 N971A/H972F/Q975P): as the sequence (Q14671 828-1176 C1007K/R1008Q/Q1011T) above, with N144A, H145F, Q148P, K180C, Q181R, T184Q counted along it
sequence,measurement,setting,value
GGCUAGAACUAGUGGAUCCCCCGGCGCCCGGCGGCUCGAGCCCGGGUAAGUGUAAAUUGUCUGCAUGCCGCCGGGCGCCAUGCCUGCAGGUCGACUCUAGAAAACAUG,binding signal,PUM1 PUF domain R1-SRR,1.58 log2 enrichment (interaction score)
same,binding signal,PUM1 PUF domain R1-GVR,2.24 log2 enrichment (interaction score)
GGCUAGAACUAGUGGAUCCCCCGGCGCCCGGCGGCUCGAGCCCGGGUAAGUGUAAAUAGUCUGCAUGCCGCCGGGCGCCAUGCCUGCAGGUCGACUCUAGAAAACAUG,binding signal,PUM1 PUF domain R4-AFP,3.88 log2 enrichment (interaction score)
same,binding signal,PUM1 PUF domain R6-FRL,2.93 log2 enrichment (interaction score)
same,binding signal,PUM1 PUF domain R5-KQT,2.17 log2 enrichment (interaction score)
same,binding signal,PUM1 PUF domain R8-SYR,4.42 log2 enrichment (interaction score)
same,binding signal,PUM1 PUF domain R3-GWD,5.07 log2 enrichment (interaction score)
same,binding signal,PUM1 PUF domain R6-GWC,2.76 log2 enrichment (interaction score)
GGCUAGAACUAGUGGAUCCCCCGGCGCCCGGCGGCUCGAGCCCGGGUAAGUGUAAAUCGUCUGCAUGCCGCCGGGCGCCAUGCCUGCAGGUCGACUCUAGAAAACAUG,binding signal,PUM1 PUF domain R1-SRR,3.51 log2 enrichment (interaction score)
same,binding signal,PUM1 PUF domain R1-GVR,3.35 log2 enrichment (interaction score)
GGCUAGAACUAGUGGAUCCCCCGGCGCCCGGCGGCUCGAGCCCGGGUAAGUGUAAUUAGUCUGCAUGCCGCCGGGCGCCAUGCCUGCAGGUCGACUCUAGAAAACAUG,binding signal,PUM1 PUF domain R3-RVR,4.85 log2 enrichment (interaction score)
GGCUAGAACUAGUGGAUCCCCCGGCGCCCGGCGGCUCGAGCCCGGGUAAGUGGAAAUAGUCUGCAUGCCGCCGGGCGCCAUGCCUGCAGGUCGACUCUAGAAAACAUG,binding signal,PUM1 PUF domain R6-SWE,4.47 log2 enrichment (interaction score)
